The entries come from a sample that favours hits as a whole.
BL2 CD40 inh: inhibitors of CD40-induced NF-kB signaling, primary screen, BL2 cells, luciferase reporter, single point. CD40L-induced, 4 h. inhibition, % at 10 µM. 0.94% of 83,000 active. AID 1053188, 2014;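 active = mean inhibition of at least 50% with a set share of replicates also reaching that level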;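 also: 0% = neutral control wells and 100% = IKK inhibitor VII at 50 µM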
Starred values were filed as active, the others as inactive; [ ] = another dose, or the depositor's remark.

SMILES	BL2 CD40 inh
N#C[C@@H]1[C@H](c2ccc(C3=CCCCC3)cc2)[C@H](CO)N1C(=O)NC1CCCCC1	15.0
CCNC(=O)COC(=O)c1ccc(-c2nc3ccccc3s2)s1	-56.1
Cn1c(=O)c2[nH]c(SCCN3CCCCC3)nc2n(C)c1=S	6.9
C[C@@H]1CN([C@@H](C)CO)C(=O)c2cc(NC(=O)Nc3ccc4c(c3)OCO4)ccc2O[C@@H](C)CCCCO[C@@H]1CN(C)C(=O)CCCN(C)C	-13.3[25 µM]
CC(C)NC(=O)N(C)C[C@H]1Oc2ccc(N)cc2CC(=O)N(C)C[C@@H]1C	-1.9
O=c1[nH]c(=O)n(C2CCCO2)cc1F (configuration not stated)	2.1
COc1ccc(C(=O)CCN2CCc3cc(OC)c(OC)cc3C2)cc1	50.4*
CC(=O)Nc1ccc(C(=O)COC(=O)C2CC3CCCC(C2)C3=O)cc1 (configuration not stated)	-5.3
C[C@@H]1CN(C)C(=O)c2cc(N)ccc2O[C@@H]1CN(C)C	1.5
CO[C@@H]1CN(C)C(=O)c2cc(NC(=O)c3cc(C)on3)ccc2OC[C@H](C)N(C(=O)C2CC2)C[C@H]1C	-3.4
Nc1nnc(CCOc2ccc(Cl)cc2)s1	-4.2
Cc1ccc(S(=O)(=O)NC(C(=O)Oc2cc3oc(=O)cc(C)c3cc2Cl)C(C)C)cc1 (configuration not stated)	29.2*
CC(C)NC[C@H]1[C@@H](c2ccc(C3=CCCC3)cc2)[C@@H](CO)N1C(=O)CC1CC1	3.8
C[C@@H]1CN(C)C(=O)Cc2cc(N(C)C)ccc2O[C@H]1CN(C)C(=O)OC(C)(C)C	-0.8
Cn1cnc([N+](=O)[O-])c1Cl	11.6
N=C(N)c1ccc(OCCCCCOc2ccc(C(=N)N)cc2)cc1	62.2*
CC(=O)Nc1cccc2c1O[C@H](CN(C)C(=O)NC(C)C)[C@@H](C)CN(C)C2=O	2.5
COc1cccc(Nc2nc(C(N)COCc3ccccc3)cs2)n1 (configuration not stated)	5.6
NC(c1csc(NC(=O)Nc2cccc(Cl)c2)n1)c1ccccc1Cl (configuration not stated)	59.0*
Cc1noc(C)c1NC(=O)N(C)C[C@@H]1OCCCC[C@@H](C)Oc2ccc(NC(=O)Nc3ccc(C(F)(F)F)cc3)cc2C(=O)N([C@H](C)CO)C[C@@H]1C	-9.5[25 µM]
C[C@H]1CN([C@@H](C)CO)C(=O)c2c(c3ccccc3n2C)-c2ccccc2CO[C@H]1CN(C)C(=O)Nc1cccc(Cl)c1Cl	22.8[25 µM]
O=C(C1CCCCC1)N1C[C@@H]2[C@H](c3ccccc31)[C@H](CO)N2C(=O)c1ccccc1F	-4.8[25 µM]
Fc1ccc(CN2[C@@H]3CN(CC(F)(F)F)C[C@H]2C3c2ccc(Br)cc2)cc1 (some centres not stated)	7.1
COc1ccc(C(=O)C=Cc2ccc(OCc3ccccc3)c(OC)c2)cc1OC	-16.0
O=C(c1cnccn1)N1CC(=O)N2[C@H](CO)[C@H](c3ccc(C#CC4CCCC4)cc3)[C@H]2C1	1.8
SMILES	BL2 CD40 inh
CCN(CC)CC(=O)Nc1c(C)cc(C(C)(C)C)cc1C	-37.7
O=C(C1CCOCC1)N1CC(=O)N2[C@H](CO)[C@H](c3ccc(C#CCc4ccccc4)cc3)[C@H]2C1	36.7[25 µM]
c1ccc(-c2ccc(-c3ccccn3)nn2)nc1	52.1*
COc1ccc(NC(=O)N2CCCCN3[C@H](CO)[C@H](c4ccc(-c5ccccc5F)cc4)[C@@H]3C2)cc1	15.7[25 µM]
CC(=O)c1cc(-c2ccccc2)n(CCC(=O)NC2CCCCCCC2)c1C	2.4
COc1ccccc1-c1ccc(C2[C@H]3CNC[C@@H]2N3Cc2nccs2)cc1 (some centres not stated)	0.0[25 µM]
CCN1CCN(C(=O)c2ccc(-c3nc4ccccc4s3)s2)CC1	-45.2
COC(=O)c1ccc(CSc2nnnn2-c2ccccc2)o1	-9.3
c1ccc(N2CCN(c3nc4cc5c(cc4s3)OCCO5)CC2)cc1	-76.0
Cn1cnc([N+](=O)[O-])c1Oc1cccc2ccccc12	28.6
O=S(=O)(Nc1cccnc1)c1ccc2c(c1)OCCO2	2.7
O=C(CCC(=O)CCN1CCCCC1)CCN1CCCCC1	77.4*
C[C@@H]1CCCCO[C@H](CN(C)Cc2ccc(Cl)c(Cl)c2)[C@@H](C)CN([C@H](C)CO)C(=O)c2cc(NS(=O)(=O)c3cccs3)ccc2O1	31.4[25 µM]
O=C(c1cc2ccccc2s1)N1CCOCC1	-7.5
O=C(Nc1ccc(F)cc1)N1CC(=O)N2[C@@H](CO)[C@H](c3ccc(-c4ccc(F)cc4)cc3)[C@@H]2C1	38.8
CN1C(=O)c2cc(NS(=O)(=O)c3ccccc3Cl)ccc2OC[C@H]2O[C@@H](CC(=O)Nc3cc(F)ccc3F)CC[C@@H]21	-21.1[25 µM]
CC(=O)N1[C@@H]2c3ccc(C4=CCCCC4)c(=O)n3C[C@H]1[C@H](CO)[C@H]2C(=O)NC1CCC1	2.1
O=C(NC(CO)C(=O)OCc1ccccc1)OCc1ccccc1 (configuration not stated)	3.0
OC(CCN1CCC2CCC(C2)C1)c1ccc(Br)cc1 (configuration not stated)	8.7
CC(C)[C@@H]1CCc2cnnn2COC[C@H](Cc2ccccc2)NC1=O	1.7[25 µM]
C[C@@H]1CN([C@@H](C)CO)C(=O)c2ccccc2-c2ccccc2CO[C@@H]1CN(C)Cc1cccnc1	-16.1[25 µM]
C[C@@H]1CN(C)C(=O)c2cc(N(C)C)ccc2O[C@H]1CN(C)S(C)(=O)=O	0.6
CC(C)NC(=O)Nc1ccc2c(c1)CC(=O)N(C)C[C@@H](C)[C@H](CN(C)C)O2	2.9
CC(=O)N(C)C[C@H]1Oc2ccc(NC(=O)NC(C)C)cc2C(=O)N(C)C[C@H]1C	-1.6
N#C[C@@H]1N[C@H](CO)[C@H]1c1ccc(C#CC2CCCC2)cc1	13.3
SMILES	BL2 CD40 inh
Cc1ccccc1S(=O)(=O)N(C)C[C@H]1OCc2ccccc2-c2ccccc2C(=O)N([C@H](C)CO)C[C@H]1C	-1.7
C[C@H]1CN(C)C(=O)c2cccc(N(C)C)c2O[C@H]1CN(C)C(=O)OC(C)(C)C	7.1
Cc1cc(SCC(=O)NC2(C#N)CCCCC2)nc2c(C)cccc12	-1.7
CCCCCCCCNC(C)C(O)c1ccc(SC(C)C)cc1 (configuration not stated)	38.9*
C[C@H](CO)N1C[C@H](C)[C@H](CN(C)Cc2ccc(C(=O)Nc3ccccc3N)cc2)Oc2c(NS(=O)(=O)c3ccc(Cl)cc3)cccc2C1=O	-33.3[25 µM]
CC(C)C1C(=O)N(S(C)(=O)=O)[C@@H]2CCN(C(=O)/C=C/CN3CCCCC3)[C@@H]12 (some centres not stated)	-4.8[25 µM]
O=C(O)CCCCCN1C(=O)/C(=C/c2cn(-c3ccccc3)nc2-c2cccs2)SC1=S	-3.8
CCn1cc(S(=O)(=O)Nc2ccc3c(c2)OCCO3)cn1	75.9*
COc1ccc(C(=O)COC(=O)c2cccs2)cc1	80.9*
O=C(C[C@H]1CC[C@@H]2[C@H](COC[C@@H](O)CN2Cc2nccs2)O1)NCc1ccccc1Cl	9.0[25 µM]
C[C@H](CO)N1C[C@H](C)[C@@H](CN(C)S(=O)(=O)c2cccc(F)c2)OCc2ccccc2-c2ccccc2C1=O	-4.5
Cc1ccc(S(=O)c2ccc([N+](=O)[O-])c3nonc23)cc1 (configuration not stated)	87.5*
COc1ccccc1C(=O)NCCC(=O)Nc1nc2ccccc2[nH]1	52.0*
CCc1ccc2oc(-c3ccc(OC)cc3)cc(=Nc3c(C)n(C)n(-c4ccccc4)c3=O)c2c1	50.0*
N#Cc1cccc(-c2ccc(C3[C@@H]4CN(S(=O)(=O)c5ccccc5F)C[C@H]3N4)cc2)c1 (some centres not stated)	2.1
